# Bioassay records: PubChem, several laboratories
# NR0B1 inh = DAX1 (NR0B1) inhibitors, primary screen, cell-based, HEK293, Gal4-DAX1, luciferase luminescence; inhibition, % at 6.75 µM; HEK293 Gal4-DAX1 luciferase reporter; actives 0.99% (n = 340,000);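 active = inhibition above the mean over all tested compounds plus 3 SD, cut at about 4.2% in these data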;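 note: 0% = DAX1-transfected cells with DMSO and 100% = empty-vector control cells with DMSO; inhibition shows as a rise in luminescence from relieved DAX1 repression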
# AHR act = AHR activators, primary screen, cell-based, luminescence, luciferase reporter, human; Aryl hydrocarbon receptor (Homo sapiens), P35869; AHR-responsive luciferase reporter cells; activation, % at 5 µM; actives 2.5% (n = 320,000); AID 2796, 2010; in the data active = activation above about 47%;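 note: 0% = vehicle wells and 100% = reference agonist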
# Target sequence (P35869 whole entry, looked up): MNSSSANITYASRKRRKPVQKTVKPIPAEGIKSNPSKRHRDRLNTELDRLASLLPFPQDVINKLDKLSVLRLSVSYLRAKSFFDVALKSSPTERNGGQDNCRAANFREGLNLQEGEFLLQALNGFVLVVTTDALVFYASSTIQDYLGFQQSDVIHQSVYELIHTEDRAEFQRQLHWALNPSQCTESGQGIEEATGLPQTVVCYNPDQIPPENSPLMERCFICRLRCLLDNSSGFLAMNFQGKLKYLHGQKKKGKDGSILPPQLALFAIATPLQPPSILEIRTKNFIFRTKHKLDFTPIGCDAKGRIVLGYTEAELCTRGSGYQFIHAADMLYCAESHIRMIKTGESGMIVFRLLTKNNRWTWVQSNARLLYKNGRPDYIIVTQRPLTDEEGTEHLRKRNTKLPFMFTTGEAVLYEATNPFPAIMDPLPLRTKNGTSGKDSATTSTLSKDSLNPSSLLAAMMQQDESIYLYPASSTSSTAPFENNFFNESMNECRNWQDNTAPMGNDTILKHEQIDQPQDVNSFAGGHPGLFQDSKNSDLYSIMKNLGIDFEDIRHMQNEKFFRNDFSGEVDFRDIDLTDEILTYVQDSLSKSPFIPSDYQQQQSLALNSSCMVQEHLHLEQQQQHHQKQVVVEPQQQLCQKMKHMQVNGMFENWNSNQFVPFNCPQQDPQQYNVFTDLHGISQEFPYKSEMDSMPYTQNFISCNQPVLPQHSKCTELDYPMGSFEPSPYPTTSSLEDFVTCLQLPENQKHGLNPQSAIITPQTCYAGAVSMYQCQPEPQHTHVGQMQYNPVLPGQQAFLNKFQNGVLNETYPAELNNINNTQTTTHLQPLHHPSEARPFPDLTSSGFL
# HSF1 inhib = HSF1 inhibitors in luciferase reporter cells, primary screen, cell-based, NIH3T3, luminescence; NIH3T3-HGL HSE-luciferase, MG132-induced, luminescence 8 h; hits give low values; activity change, negative = inhibition, % at 7.5 µM (by protocol); actives 0.77% (n = 300,000); AID 2098, 2009;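 active = more than half of replicate wells show activity change below -50%, luminescence cut by over half; inconclusive = some wells, but at most half, below -50%; inactive = no replicate well below -50%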;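 note: luciferase reports HSF-1 transcriptional activity via heat shock element; 0% = median of DMSO wells and -100% = zero luminescence signal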
# HSF1 activator = HSF-1 activators, primary screen, NIH3T3-HGL cells, MG132 stress, luminescence, single point | AID 504408, 2011 | actives 1.7% (n = 300,000) | activation, % at 9 µM | NIH3T3-HGL HSF-1 luciferase reporter, 8 h; 100% = twice DMSO control signal;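 active = mean replicate activation of at least 50% with a set share of replicates each reaching 50%; inconclusive = only one of those two conditions met; inactive = mean below 50% and too few replicates reaching it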;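 note: 0% = median of the neutral control wells and 100% = twice that signal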
# GAA850 FXN act = FXN promoter activators, primary screen, cell-based, luciferase luminescence, HEK293 lucGAA850; activation, % at 6 µM; actives 0.56% (n = 360,000); AID 540364, 2011; HEK293 lucGAA850 FXN promoter luciferase reporter, 24 h; percent of 10 µM SAHA response;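 active = activation above the average of all compounds screened plus 3 SD, cutoff fixed separately per campaign, cut at about 7.5% in these data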;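 note: 0% = DMSO wells and 100% = 10 µM SAHA wells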
# The depositor's hits bear a star; ? = inconclusive; · = not tested or not shown. Shown are actives, neighbours in structure and some others; about 5.4% of the full set was active somewhere.
SMILES,NR0B1 inh,AHR act,HSF1 inhib,HSF1 activator,GAA850 FXN act
CCOc1cc(/C=N/NC(=O)CN(CCc2ccccc2)S(=O)(=O)c2ccc(NC(C)=O)cc2)ccc1O,-2,3,-89*,-90,-3
CC1Cc2cc(/C(O)=C3/C(=O)C(=O)N(CCN4CCOCC4)C3c3ccc([N+](=O)[O-])cc3)ccc2O1 (stereo not given),1,1,-4,0,-1
CCOc1ccc(NC(=O)CC2C(=O)N(CC)C(=S)N2CCN2CCOCC2)cc1 (stereo not given),-1,1,6,-15,2
COc1ccc(CC(=O)OCC(=O)Nc2ccc(F)cc2)cc1,1,·,·,·,-1
O=C(O)c1cc(S(=O)(=O)N2CCN(C(c3ccccc3)c3ccccc3)CC2)ccc1Cl,1,1,5,-10,-1
CCOC(=O)N1CCN(C(=O)c2cccn3c(=O)c4sccc4nc23)CC1,3,2,·,·,1
COc1ccc(C(=O)NNC(=O)Cc2ccc(Cl)cc2)cc1,-1,8,0,7,0
CCOC(=O)COn1c(=O)c(-c2cccs2)[n+]([O-])c2ccccc21,0,7,1,8,1
Cc1ccccc1CCN(C(=O)Cn1nnc2ccccc21)C(C(=O)NCC1CCCO1)c1nc2ccccc2n1C (stereo not given),1,-2,1,-1,1
O=Cc1cc(Cl)ccc1OCCN1CCC(Cc2ccccc2)CC1,0,0,2,14,3
CCN(CC)C(=O)COc1ccc(/C=N/NC(=O)c2cc(-c3ccccc3OC)nc3ccccc23)cc1OC,0,13,2,-6,0
CNC(=S)N/N=C/c1ccc(-c2ccc(C(=O)O)cc2)o1,0,6,-11,-14,0
CCn1cc(Cl)c(C(=O)Nc2ccccc2C(N)=O)n1,-1,54*,8,29,2
COc1ccc(OCC(=O)C2CC2)c(C#N)c1,7.2*,2,2,-8,4
COc1c(N)c2c(c([N+](=O)[O-])c1OC)C(=O)OC2,1,·,·,·,1
CCOC(=O)C1CCN(C(=O)COc2cc(C)c(Br)cc2C)CC1,-2,6,-63*,-71,-2
Cc1ccc(NC(=O)c2cnc3ccccc3n2)cc1C,2,24,23,62*,3
CC(C)[C@H](NC(=O)c1nn(Cc2ccccc2)c(=O)c2ccccc12)C(=O)O,0,0,-4,-4,1
O=C(OCCOc1ccccc1)c1n[nH]c2ccccc12,3,5,34,67*,4
O=C(Cn1nc(-c2ccccc2)ccc1=O)NCC1CCCO1 (stereo not given),0,0,-5,5,-1
CC1CCCN(c2ccc(C(=O)Nc3cccnc3)cc2[N+](=O)[O-])C1 (stereo not given),1,23,14,13,1
c1cnc2ccc3ncccc3c2c1,5.0*,12,3,2,0
CCOC(=O)CSC1=C(C#N)C(c2ccccc2OCC)C(C#N)C(=O)N1 (stereo not given),4.2*,0,2,2,1
C#CCSc1nc(-c2ccccc2)cc(C(F)(F)F)c1C#N,1,64*,2,-1,2
c1ccc(-c2cc3c(N4CCN(c5ccccc5)CC4)ncnc3s2)cc1,0,15,7,17,3
SMILES,NR0B1 inh,AHR act,HSF1 inhib,HSF1 activator,GAA850 FXN act
O=C(CNc1cccc(C(F)(F)F)c1)N/N=C/c1ccccc1C(=O)O,-1,3,-4,2,0
COc1cc(O)oc1C=Nc1ccc(C(=O)O)cc1,0,18,-62*,-64,3
Cc1ccc(N2CC(=O)Nc3c(oc4nc(-c5ccccc5)cc(C)c34)C2=O)cc1,3,-1,6,1,1
O=c1[nH]c(/C=C2\C=Nc3ccccc32)c(O)n1Cc1ccccc1F,-2,16,20,29,-1
Cc1ccc(-c2nc3sc(C#N)c(N)n3c(=O)c2C#N)cc1,4.8*,47,1,-9,2
CCc1ccccc1N(CC(=O)N1CCCCCC1)S(C)(=O)=O,1,-2,1,-2,0
CCN1CCCC1CNC(=O)c1cc(S(=O)(=O)N(C)C)ccc1Cl (stereo not given),2,-4,-13,-2,-1
Cc1cccnc1NC(=O)C(C)N1C(=O)c2ccccc2C1=O (stereo not given),7.5*,66*,2,4,-1
COC(=O)c1ccsc1NS(=O)(=O)c1ccccc1,1,0,-5,-16,-1
COc1cc(C(=O)OCc2ccc(C)cc2)cc(NC(=O)c2cccs2)c1OC,0,58*,9,6,0
Cc1ccc(C)c(C(=O)CSc2nc(N)cc(=O)[nH]2)c1,0,5,-55*,-51,1
CCc1ccccc1NC(=O)c1cccc(Oc2ccc([N+](=O)[O-])cc2Cl)c1,0,4,14,15,3
CCN(CCCNS(=O)(=O)c1ccc2c(c1)CCN2C(C)=O)c1cccc(C)c1,-1,3,44,69*,-3
CCOc1ccc(CC(=O)N2CCC3(CC2)NCCc2[nH]cnc23)cc1,0,1,-62*,-71,1
CC(=O)N=c1sc2ccccc2n1C,1,0,2,-6,1
c1ccc(Oc2cccc(Oc3ccccc3)n2)cc1,2,-1,5,13,1
CCN(CCC(=O)Nc1cc([N+](=O)[O-])ccc1OC)Cc1ccccc1,0,2,-6,-6,1
CC(CCc1ccccc1)NC(=O)CN1CCc2ccccc2C1 (stereo not given),-1,0,51,94*,3
COCCNc1c([N+](=O)[O-])c(=O)n(-c2ccccc2)c2ccccc12,0,0,21,69*,1
COc1ccc(/C(N)=N/OC(=O)c2ccc3ccccc3c2)cc1OC,1,·,·,·,-1
C=CCN1C(=O)c2ccc(C(=O)NCCc3ccc(F)cc3)cc2C1=O,0,2,4,6,1
CC(C)Oc1ccc(CN2CCC2(C)C(=O)Nc2cnc3ccccc3c2)cc1 (stereo not given),·,·,·,·,2
CC(C)Oc1ccc(CN2CCC2(C)C(=O)NCc2cccc3ccccc23)cc1 (stereo not given),·,·,·,·,0
CCOC(=O)c1c(-n2cnnn2)sc2c1CCCC2,1,6,-5,-10,0
